Inconclusive results are not listed. Entries that show only a call come without a potency. The source made the active and inactive calls. Calls follow the shape of the dose curve; as a rule, active = well fitted inhibition curve with a large enough effect; inconclusive = small, poorly fitted or top-dose-only effect; inactive = flat fitted curve, though single readings scatter.
What was measured:
Experiment in all cases: qHTS profiling for inhibitors of Plasmodium falciparum proliferation (AID 504749); also: nearly all actives have a fitted effect of over 60% in size
Settings in all cases: P. falciparum in erythrocytes, SYBR Green DNA, 72 h; series mostly up to 28.7 µM
CP262 = tested on: CP262
Method in brief: (§1)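 Parasite proliferation within erythrocytes, 72 h exposure. Endpoint: SYBR Green I fluorescence after overnight lysis at room temperature. Controls: 0.29 uM artemisinin, DMSO.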

CP265 = tested on: CP265
Method in brief: as §1

CP266 = tested on: CP266
Method in brief: as §1

CP268 = tested on: CP268
Method in brief: as §1

CP269 = tested on: CP269
Method in brief: as §1

CP286 = tested on: CP286
Method in brief: as §1

CP291 = tested on: CP291
Method in brief: as §1

CP297 = tested on: CP297
Method in brief: as §1

CP305 = tested on: CP305
Method in brief: as §1

CP315 = tested on: CP315
Method in brief: as §1

CP325 = tested on: CP325
Method in brief: as §1

CP329 = tested on: CP329
Method in brief: as §1

CP335 = tested on: CP335
Method in brief: as §1

DFO2036 = tested on: DFO2036
Method in brief: as §1

DIV14 = tested on: DIV14
Method in brief: as §1

DIV17 = tested on: DIV17
Method in brief: as §1

DIV30 = tested on: DIV30
Method in brief: as §1

Dd2 = tested on: Dd2
Method in brief: as §1

ECU = tested on: ECU
Method in brief: as §1

FAB9 = tested on: FAB9
Method in brief: as §1
Potency is read from the fitted curve at half-maximal effect.

| SMILES | Potency (CP262) | Potency (CP265) | Potency (CP266) | Potency (CP268) | Potency (CP269) | Potency (CP286) | Potency (CP291) | Potency (CP297) | Potency (CP305) | Potency (CP315) | Potency (CP325) | Potency (CP329) | Potency (CP335) | Potency (DFO2036) | Potency (DIV14) | Potency (DIV17) | Potency (DIV30) | Potency (Dd2) | Potency (ECU) | Potency (FAB9) |
| --- | --- | --- | --- | --- | --- | --- | --- | --- | --- | --- | --- | --- | --- | --- | --- | --- | --- | --- | --- | --- |
| C=CCc1ccc(O)c(OC)c1 | inactive | inactive | inactive | inactive | inactive | inactive | inactive | inactive | inactive | inactive | inactive | inactive | inactive | inactive | inactive | inactive | inactive | inactive | inactive | inactive |
| CC(=O)N(O)CCCCCNC(=O)CCC(=O)N(O)CCCCCNC(=O)CCC(=O)N(O)CCCCCN | inactive | inactive | inactive | inactive | inactive | inactive | inactive | inactive | inactive | inactive | inactive | inactive | inactive | inactive | inactive | inactive | inactive | inactive | inactive | inactive |
| COc1c2occc2c(OC)c2c(=O)cc(C)oc12 | inactive | inactive | inactive | inactive | inactive | inactive | inactive | inactive | inactive | inactive | inactive | inactive | inactive | inactive | inactive | inactive | inactive | inactive | inactive | inactive |
| CCCCCCCCCCCCCCCC[N+](C)(C)CC | 4.78 µM (active) | 5.01 µM (active) | 13.5 µM (active) | 6.75 µM (active) | 4.26 µM (active) | 1.41 µM (active) | 4.78 µM (active) | 6.75 µM (active) | 6.01 µM (active) | 4.78 µM (active) | 6.01 µM (active) | 4.78 µM (active) | 4.78 µM (active) | 2.82 µM (active) | 7.57 µM (active) | 7.57 µM (active) | 5.36 µM (active) | 6.31 µM (active) | 5.01 µM (active) | 7.94 µM (active) |
| C[C@H]1[C@H](NC(=O)/C(=N/OC(C)(C)C(=O)O)c2csc(N)n2)C(=O)N1S(=O)(=O)O (stereo in doubt) | inactive | inactive | inactive | inactive | inactive | inactive | inactive | inactive | inactive | inactive | inactive | inactive | inactive | inactive | inactive | inactive | inactive | inactive | inactive | inactive |
| C[C@]12CCC(=O)C=C1CC[C@H]1[C@@H]3CC[C@](O)(C(=O)CO)[C@@]3(C)C[C@H](O)[C@@]12F | inactive | inactive | inactive | inactive | inactive | inactive | inactive | inactive | inactive | inactive | inactive | inactive | inactive | inactive | inactive | inactive | inactive | inactive | inactive | inactive |
| CCOc1ccc(NC(=O)CC(C)O)cc1 (stereo not given) | inactive | inactive | inactive | inactive | inactive | inactive | inactive | inactive | inactive | inactive | inactive | inactive | inactive | inactive | inactive | inactive | inactive | inactive | inactive | inactive |
| CC(C)(C(=O)c1cccnc1)c1cccnc1 | inactive | inactive | inactive | inactive | inactive | inactive | inactive | inactive | inactive | inactive | inactive | inactive | inactive | inactive | inactive | inactive | inactive | inactive | inactive | inactive |
| NCCCC[C@H](N[C@@H](CCc1ccccc1)C(=O)O)C(=O)N1CCC[C@H]1C(=O)O | inactive | inactive | inactive | inactive | inactive | inactive | inactive | inactive | inactive | inactive | inactive | inactive | inactive | inactive | inactive | inactive | inactive | inactive | inactive | inactive |
| CC(C)(CO)[C@@H](O)C(=O)NCCCO | inactive | inactive | inactive | inactive | inactive | inactive | inactive | inactive | inactive | inactive | inactive | inactive | inactive | inactive | inactive | inactive | inactive | inactive | inactive | inactive |
| Nc1ccc(C(=O)O)cc1 | inactive | inactive | inactive | inactive | inactive | inactive | inactive | inactive | inactive | inactive | inactive | inactive | inactive | inactive | inactive | inactive | inactive | inactive | inactive | inactive |
| O=C(Nc1ccc(Cl)c(Cl)c1)C1CC1 | inactive | inactive | inactive | inactive | inactive | inactive | inactive | inactive | inactive | inactive | inactive | inactive | inactive | inactive | inactive | inactive | inactive | inactive | inactive | inactive |
| CCCCCC=CCC=CCCCCCCCC(=O)OCC | inactive | inactive | inactive | inactive | inactive | inactive | inactive | inactive | inactive | inactive | inactive | inactive | inactive | inactive | inactive | inactive | inactive | inactive | inactive | inactive |
| CC(=O)OCC(=O)NCCCOc1cccc(CN2CCCCC2)c1 | inactive | inactive | inactive | inactive | inactive | inactive | inactive | inactive | inactive | inactive | inactive | inactive | inactive | inactive | inactive | inactive | inactive | inactive | inactive | inactive |
| CC(=O)Nc1c(I)cc(I)c(C(=O)O)c1I | inactive | inactive | inactive | inactive | inactive | inactive | inactive | inactive | inactive | inactive | inactive | inactive | inactive | inactive | inactive | inactive | inactive | inactive | inactive | inactive |
| CN=C(NC#N)NCCSCc1csc(N=C(N)N)n1 | inactive | inactive | inactive | inactive | inactive | inactive | inactive | inactive | inactive | inactive | inactive | inactive | inactive | inactive | inactive | inactive | inactive | inactive | inactive | inactive |
| O=c1ccc2ccccc2o1 | inactive | inactive | inactive | inactive | inactive | inactive | inactive | inactive | inactive | inactive | inactive | inactive | inactive | inactive | inactive | inactive | inactive | inactive | inactive | inactive |
| Cc1c(N(C)CS(=O)(=O)O)c(=O)n(-c2ccccc2)n1C | inactive | inactive | inactive | inactive | inactive | inactive | inactive | inactive | inactive | inactive | inactive | inactive | inactive | inactive | inactive | inactive | inactive | inactive | inactive | inactive |
| COCc1c(C(C)C)nc(C(C)C)c(/C=C/[C@@H](O)C[C@@H](O)CC(=O)O)c1-c1ccc(F)cc1 | inactive | inactive | inactive | inactive | inactive | inactive | inactive | inactive | inactive | inactive | inactive | inactive | inactive | inactive | inactive | inactive | inactive | inactive | inactive | inactive |
| CC1(C)CCC(NC(=O)[C@@H](N)CCC(=O)O)CC1 | inactive | inactive | inactive | inactive | inactive | inactive | inactive | inactive | inactive | inactive | inactive | inactive | inactive | inactive | inactive | inactive | inactive | inactive | inactive | inactive |
| Cc1ncc(CSSCc2cnc(C)c(O)c2CO)c(CO)c1O | inactive | inactive | inactive | inactive | inactive | inactive | inactive | inactive | inactive | inactive | inactive | inactive | inactive | inactive | inactive | inactive | inactive | inactive | inactive | inactive |
| O=C(O)c1cc2cc(Cc3cccnc3)ccc2o1 | inactive | inactive | inactive | inactive | inactive | inactive | inactive | inactive | inactive | inactive | inactive | inactive | inactive | inactive | inactive | inactive | inactive | inactive | inactive | inactive |
| C1CCc2nnnn2CC1 | inactive | inactive | inactive | inactive | inactive | inactive | inactive | inactive | inactive | inactive | inactive | inactive | inactive | inactive | inactive | inactive | inactive | inactive | inactive | inactive |
| Cc1c(C(N)=O)cc([N+](=O)[O-])cc1[N+](=O)[O-] | inactive | inactive | inactive | inactive | inactive | inactive | inactive | inactive | inactive | inactive | inactive | inactive | inactive | inactive | inactive | inactive | inactive | inactive | inactive | inactive |
| O=C(O)CNC(=O)c1ccccc1 | inactive | inactive | inactive | inactive | inactive | inactive | inactive | inactive | inactive | inactive | inactive | inactive | inactive | inactive | inactive | inactive | inactive | inactive | inactive | inactive |
| C[C@]12CC[C@@H]3c4ccc(O)cc4CC[C@H]3[C@@H]1CC[C@@H]2O | inactive | inactive | inactive | inactive | inactive | inactive | inactive | inactive | inactive | inactive | inactive | inactive | inactive | inactive | inactive | inactive | inactive | inactive | inactive | inactive |
| Cc1c(C)n(CCN(C)C)c2ccc(C(=O)OCCN(C)C)cc12 | inactive | inactive | inactive | inactive | inactive | inactive | inactive | inactive | inactive | inactive | inactive | inactive | inactive | inactive | inactive | inactive | inactive | inactive | inactive | inactive |

From PubChem BioAssay (NCATS)
